The values below come from PubChem BioAssay (Tox21).

Inconclusive results are not listed. The source made the active and inactive calls. The call rests on the fitted dose curve; in most records, active means well fitted inhibition curve with a large enough effect in the repeat runs; inconclusive means weak or mixed curves; inactive means no such curve, though single readings can be large or run the other way.
On the % scale 0 is the no-effect control and ±100 the full control effect; potency means the concentration at half of the fitted maximal effect.

Chain of Cytochrome P450 2C9 (Homo sapiens) (P11712 whole entry, looked up): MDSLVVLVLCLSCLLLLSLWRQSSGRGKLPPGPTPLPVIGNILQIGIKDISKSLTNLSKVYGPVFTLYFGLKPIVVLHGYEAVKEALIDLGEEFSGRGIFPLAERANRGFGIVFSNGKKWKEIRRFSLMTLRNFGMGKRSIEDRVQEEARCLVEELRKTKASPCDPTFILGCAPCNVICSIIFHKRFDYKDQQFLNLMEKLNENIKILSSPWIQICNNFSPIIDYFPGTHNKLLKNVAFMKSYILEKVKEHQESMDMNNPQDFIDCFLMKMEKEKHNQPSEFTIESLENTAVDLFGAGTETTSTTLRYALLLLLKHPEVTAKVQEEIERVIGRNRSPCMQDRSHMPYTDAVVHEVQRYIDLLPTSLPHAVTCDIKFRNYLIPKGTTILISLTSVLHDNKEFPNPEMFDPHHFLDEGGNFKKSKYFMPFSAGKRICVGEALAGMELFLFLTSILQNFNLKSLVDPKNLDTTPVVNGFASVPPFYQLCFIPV

The assay deals with Cytochrome P450 2C9 (Homo sapiens) (UniProt P11712). The assay is described as follows: Cytochrome P450 Family 2 Subfamily C Member 9 (CYP2C9) small molecule antagonists: luciferase reporter qHTS assay (AID 1671198). Further: nearly all actives have a fitted effect of over 50% in size. The settings on record: P450-Glo CYP2C9 enzyme assay, luciferin luminescence; series mostly up to 115 µM; activity change, negative = inhibition: at the top concentration. From the text:
U.S. Tox21 Program National Center for Advancing Translational Sciences [NCATS] U.S. Environmental Protection Agency [EPA] National Institutes of Environmental Health Sciences [NIEHS] National Toxicology Program [NTP] U.S. Food and Drug Administration [FDA] Tox21 Assay Overview: Cytochrome P450 (CYP) enzymes are membrane-bound hemeproteins that play a key role in metabolism of drugs and xenobiotics. Evaluation of the effect of chemicals on CYP isozymes is useful to minimize the adverse drug reactions and toxicities in drug development process. Tox21 chemicals were tested for their effect on CYP enzyme activities by using P450-Glo (TM) screening systems (Promega Corporation, Madison, WI). These systems provide a luminescent method containing proluciferin substrates and are converted to luciferin products by CYP isozymes. The luciferin products formed are detected with a luciferin detection reagent, and the amount of light produced is proportional to CYP activity. P450-Glo (TM) CYP2C9 screening system (Catalog. No. V9790) was used to detect the compounds that interfere in CYP2C9 activity.
Tox21 Assay Protocol Summary: Two ul of enzyme-substrate mix was dispensed into medium binding white/solid 1536-well plates (Greiner Bio-One North America Inc., Monroe, NC) using a BioRaptr Flying Reagent Dispenser (FRD, Beckman Coulter, Brea, CA). […] The assay plates were incubated at room temperature for 10 min. Then 2 ul of NADPH regeneration solution was added to each well of the assay plates using an FRD and incubated at 37C for 1 h. The reaction was stopped by adding 4 ul of detection reagent using an FRD and after 20 min incubation at room temperature the luminescence signal was measured using a ViewLux plate reader (Perkin Elmer, Shelton, CT). Data were expressed as relative luminescence units.
In general terms: Reporter assays use an easily measured gene product as a stand-in for the process of interest.
Consider `COCCC(=O)OC`, for which the “activity change, negative = inhibition” value was -0.261% (inactive).

For `CCCCCc1ccc(O)cc1`, the Potency is 63.3 µM (active).

On to `CCc1c(C)cc(N)c(CC)c1N`, for which the Potency is 28.3 µM (active).

As for `CN[C@H]1CC[C@@H](c2ccc(Cl)c(Cl)c2)c2ccc(S(N)(=O)=O)cc21`, the Potency was 39.9 µM (active).

For the molecule `CCOC=C(C(=O)OCC)C(=O)OCC`, the “activity change, negative = inhibition” value is -12.1% (inactive).

In the case of `NCc1ccco1`, the “activity change, negative = inhibition” value is 1.15% (inactive).

As to `CN1CCN(C)CC1`, the “activity change, negative = inhibition” value was -4.2% (inactive).

In the case of `CN(C[C@@H](CC[N+]12CCC(C3CCCCC3)(CC1)CC2)c1ccc(Cl)c(Cl)c1)C(=O)c1cc(C(F)(F)F)cc(C(F)(F)F)c1`, the Potency is 39.9 µM (active).

For the molecule `N#CCCOCCC#N`, the “activity change, negative = inhibition” value is -5.02% (inactive).

As for `CC(C)(C)c1ccc(OC2CCCCC2O)cc1` (stereo not given), the Potency was 35.6 µM (active).

With `Cn1ccnc1`, the “activity change, negative = inhibition” value was -1.13% (inactive).

Consider `CCCC(C)C=O` (stereo not given), for which the “activity change, negative = inhibition” value was 1.73% (inactive).

Turning to `Clc1nc(C(Cl)(Cl)Cl)c(Cl)c(Cl)c1Cl`, the Potency was 35.6 µM (active).

For `Cc1ccc(C2OC[C@@H]3OC(c4ccc(C)cc4)O[C@H]([C@H](O)CO)[C@@H]3O2)cc1` (stereo not given in full), the “activity change, negative = inhibition” value was -3.83% (inactive).

For `O=C1OC(=O)c2cc(-c3ccc4c(c3)C(=O)OC4=O)ccc21`, the “activity change, negative = inhibition” value is -11.7% (inactive).

Regarding `Cc1ccc(Cl)c(N)c1Cl`, the “activity change, negative = inhibition” value was -10.7% (inactive).

Turning to `C/C=C/C(=O)C1=C(C)C=CCC1(C)C`, the “activity change, negative = inhibition” value is -1.32% (inactive).

Turning to `C=C1C(CCl)(CCl)C2(Cl)C(Cl)C(Cl)C1(Cl)C2(Cl)Cl` (stereo not given), the Potency is 15.7 µM (active).

Regarding `C=Cc1ccncc1`, the “activity change, negative = inhibition” value was -7.83% (inactive).

For the molecule `Oc1ccc(C2(c3ccc(O)c(C4CCCCC4)c3)CCCCC2)cc1C1CCCCC1`, the Potency was 2.52 µM (active).

As for `Cc1ccc2nc(-c3ccc(N)cc3)sc2c1S(=O)(=O)O`, the Potency is 15.7 µM (active).

On to `CCC(C)(C)c1ccc(CC(C)CN2C[C@@H](C)O[C@@H](C)C2)cc1` (stereo not given in full), for which the Potency is 27.5 µM (active).

In the case of `Cc1c(Cl)c(=O)oc2cc(O)ccc12`, the “activity change, negative = inhibition” value was -16.8% (inactive).

In the case of `N#Cc1ccc(C/C(=N/NC(=O)Nc2ccc(OC(F)(F)F)cc2)c2cccc(C(F)(F)F)c2)cc1`, the Potency was 22.4 µM (active).

For the molecule `O=C(c1ccccc1)c1ccc(Cl)cc1`, the Potency was 15.9 µM (active).

As to `O=c1cc[nH]cc1`, the “activity change, negative = inhibition” value was -1.61% (inactive).

For the molecule `Cc1ccc2n[nH]nc2c1`, the “activity change, negative = inhibition” value is 10.4% (inactive).

On to `C=C(C)CCO`, for which the “activity change, negative = inhibition” value was 1.45% (inactive).

As to `CCN(CC)c1ccc(C=O)c(O)c1`, the “activity change, negative = inhibition” value was 38.2% (inactive).

With `CCN(CCC#N)c1ccc(N=Nc2ccc([N+](=O)[O-])cc2)cc1`, the “activity change, negative = inhibition” value was -11% (inactive).

For the molecule `CCOC(=O)[C@H](C)O`, the “activity change, negative = inhibition” value is -1.96% (inactive).

Turning to `CCSCC`, the “activity change, negative = inhibition” value is -10.4% (inactive).

As for `CC1(C)[C@H]2CC[C@]1(C)C(=O)C2`, the “activity change, negative = inhibition” value is 4.6% (inactive).

On to `CC(C=O)c1ccccc1` (stereo not given), for which the Potency is 35.6 µM (active).

With `COc1ccc(OC)c(N=Nc2c(O)ccc3ccccc23)c1`, the Potency was 6.33 µM (active).

Regarding `C=C1CC[C@H]2O[C@]2(C)CC[C@@H]2[C@@H]1CC2(C)C`, the “activity change, negative = inhibition” value was -7.16% (inactive).

Take `CCC(O)CO` (stereo not given): the “activity change, negative = inhibition” value is -0.842% (inactive).

Consider `O=C1OC2(c3ccccc31)c1ccc(O)c(Br)c1Oc1c2ccc(O)c1Br`, for which the Potency was 63.3 µM (active).

`CCOc1ccc([N+](=O)[O-])cc1`: the Potency is 16.1 µM (active).

As for `C/C(=N\[Si](C)(C)C)O[Si](C)(C)C`, the “activity change, negative = inhibition” value is -2.9% (inactive).
